Results on 59 compounds are retold here after PubChem BioAssay AID463205 (Broad Institute, 2010).

The whole screen tested about 2,400 compounds, of which about 20 (0.8%) were called active. The full list was thinned out, with actives kept by preference. A number with no mark means an inactive call.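 The calls were made as follows: active = AC50 no more than ten times the highest tested concentration, or full inhibition at every dose giving a flat fit (cut at about 30 µM in these data); inconclusive = flat fit with activity between 30% and 70%, or poor-quality invalid fit; inactive = AC50 more than ten times the top tested dose.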 Bounds are passed on as bounds.

Usually AC50 stands for the concentration giving half of the maximal activity seen.

The nature of this assay: luciferase-based ADP detection interference – biochemical, luminescence, cell-free, homogeneous, artefact control for GSK-3a inhibitor project, dose response (AID 463205).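 Also: kinase-free counter-screen against the ADP-Glo detection reagents only; potency is for inhibitors that reduce the luminescence signal.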 Particulars: Cell-free ADP-Glo detection reagents, 5 uM ADP. For orientation: ADP-Glo turns the ADP formed in a reaction into a luminescent signal.
In the case of `COc1ccc(Cl)cc1Nc1nc(N)c2ccccc2n1`, the AC50 is more than 30 µM.
On to `N#CC1=C2SCN(Cc3ccco3)CN2C(=O)CC1c1c(F)cccc1Cl` (centres undefined), for which the AC50 was more than 30 µM.
For the compound `Cc1nc(NCC2CCCO2)nc2c1C(=O)CC(C)(C)C2` (centres undefined), the AC50 was more than 30 µM.
As to `CC(=O)Nc1sc2c(c1C(N)=O)CCCC2`, the AC50 was more than 30 µM.
Consider `COc1ccc(Nc2sc(C(=O)c3ccc(Cl)cc3)c(N)c2C(=O)Nc2ccccc2OC)cc1`, for which the AC50 is more than 30 µM.
For the compound `CN(C)C(=O)c1ccc(NC(=O)c2cc(-n3cnnc3)ccc2Cl)cc1`, the AC50 was more than 30 µM.
With `CCOc1ccc(S(=O)(=O)Nc2cccc(C(=O)NCCCn3ccnc3)c2)cc1`, the AC50 was more than 30 µM.
Next, `CC(C)CC(=O)NC(=S)Nc1sc2c(c1C(N)=O)CCC2`: more than 30 µM; `COc1cccc(-c2nc(-c3ccccc3)[nH]c(=O)c2C#N)c1`: more than 30 µM.
As to `CC1=C(C(=O)OCc2ccccc2)C(c2cccc(Br)c2)NC(=O)N1` (centres undefined), the AC50 was more than 30 µM.
On to `O=C(NC1(C(F)(F)F)NC(=O)N(Cc2cccnc2)C1=O)c1ccncc1` (centres undefined), for which the AC50 is more than 30 µM.
Next, `CNc1ccc(/C=C/C(=O)c2ccc3c(c2)OCCO3)cc1[N+](=O)[O-]`: more than 30 µM.
Consider `CCn1c2ccc(F)cc2c2nc3ccccc3nc21`, for which the AC50 is more than 30 µM.
For the compound `COc1ccc(-c2nnc(SCC(=O)Nc3ccccc3OC)o2)cc1`, the AC50 was more than 30 µM.
As to `O=C(NCCCn1ccnc1)C(=O)NC1CCCCC1`, the AC50 was more than 30 µM.
`NC(=O)c1ccc(NC(=O)CSc2nnc(-c3ccc4c(c3)OCO4)o2)cc1`: the AC50 is more than 30 µM.
Next, `CN(c1nc2nonc2nc1NC1CC1)C1CCOC1` (centres undefined): more than 30 µM; `O=[N+]([O-])c1cc(S(=O)(=O)c2ccc(N3CCCCC3)c([N+](=O)[O-])c2)ccc1N1CCCCC1`: more than 30 µM; `O=C(CCN1CCOCC1)Nc1cccc(Br)c1`: more than 30 µM.
On to `Cc1ccc(C(=O)O/N=C(\N)c2cccc([N+](=O)[O-])c2)cc1`, for which the AC50 was more than 30 µM.
As to `CC(=O)N1CCN(c2ccccc2NC(=O)c2ccc(Br)o2)CC1`, the AC50 was more than 30 µM.
With `CC(C)(C)NC(=O)/C(=C\c1ccccc1F)NC(=O)c1ccc([N+](=O)[O-])cc1`, the AC50 was more than 30 µM.
`Fc1ccc(Nc2ncnc3ccccc23)cc1`: the AC50 is more than 30 µM.
On to `CCCCOC(=O)Nc1nnc(COc2ccccc2)s1`, for which the AC50 is more than 30 µM.
The figure for `COc1ccc(OC)c(/C=C2\Oc3cc(OCC(=O)N4CCC[C@H]4C(=O)O)ccc3C2=O)c1` is more than 30 µM; for `CC(C)OCCCNc1nc2c([nH]1)c(=O)n(C)c(=O)n2C` it is more than 30 µM; for `CCC/C(=N/NC(=O)c1nnn(-c2nonc2N)c1CN1CCCCC1)c1ccccc1` it is more than 30 µM.
As to `CCN1CCN(c2nc(Nc3cccc(OC)c3)nc(N)c2[N+](=O)[O-])CC1`, the AC50 was more than 30 µM.
Turning to `COc1ccc2cc(C(=O)NCc3ccco3)c(=O)oc2c1`, the AC50 was more than 30 µM.
For the compound `COc1ccc(C(=O)c2sc3nc(-c4ccc(OC)cc4)ccc3c2N)cc1`, the AC50 was more than 30 µM.
The figure for `COc1ccc(/C=C2\Oc3cc(OCC(=O)N4CC(O)C[C@H]4C(=O)O)ccc3C2=O)cc1OC` (some centres undefined) is more than 30 µM; for `COc1ccc(/C=C/c2nc(N)nc(-c3ccccc3O)n2)cc1` it is more than 30 µM.
The figure for `Cc1sc2ncnc(N3CCC(C(=O)Nc4ccc(C#N)cc4)CC3)c2c1C` is more than 30 µM.
Take `COc1ccc(/C=C/c2nc3ccccc3n2C)cc1`: the AC50 is 14.3 µM (active).
The figure for `COc1ccccc1CC(=O)N1CCOCC1` is more than 30 µM; for `CCCCc1ccc(NC(=O)N[C@H](C(=O)O)C(C)CC)cc1` (some centres undefined) it is more than 30 µM.
Take `CC(=O)Nc1ccc(C2(c3ccc(NC(C)=O)cc3)NC(=O)c3ccccc32)cc1`: the AC50 was more than 30 µM.
In the case of `CCCc1[nH]nc2c1C(c1ccc(O)c(OC)c1)C(C#N)=C(N)O2` (centres undefined), the AC50 is more than 30 µM.
Next, `CC(C)(C)C(=O)c1cnc(Nc2ccccc2Cl)s1`: more than 30 µM; `COc1ccc(-c2cn3cccnc3n2)cc1NC(=O)C(C)C`: more than 30 µM; `COc1ccc(C(=O)c2ccccc2Cl)cc1`: more than 30 µM.
As for `Oc1ccc(-c2csc(Nc3ccccn3)n2)c(O)c1`, the AC50 is more than 30 µM.
Turning to `O=C(CSc1ccccc1)Nc1ccc2c(c1)C(=O)NC2=O`, the AC50 is more than 30 µM.
Consider `COc1ccc(C(=O)Nc2nc(C)cc(C)n2)cc1`, for which the AC50 was more than 30 µM.
Next, `COCc1c(C(=O)N/N=C\c2cccnc2)nnn1-c1nonc1N`: more than 30 µM; `COc1cc(C2c3sc(=O)[nH]c3SC3C4CCC(C4)C23)ccc1O` (centres undefined): more than 30 µM; `c1cncc(-c2nc(NCC3COc4ccccc4O3)c3ccccc3n2)c1` (centres undefined): more than 30 µM.
As to `Cc1cc(NC(=O)CCSc2nc(-c3ccco3)cc(C(F)(F)F)n2)n(-c2ccccc2)n1`, the AC50 was more than 30 µM.
Regarding `O=C(Nc1cccc(O)c1)c1ccc([N+](=O)[O-])cc1Cl`, the AC50 was more than 30 µM.
For `Cc1nc2c(C)cccn2c1/C(O)=C1\C(=O)C(=O)N(CCN2CCOCC2)C1c1cccs1` (centres undefined), the AC50 was more than 30 µM.
The figure for `Nc1nonc1-n1nnc(C(=O)N/N=C/c2ccc(Cl)cc2Cl)c1CN1CCOCC1` is more than 30 µM; for `COc1ccc(/C=C2\Oc3cc(OCC(=O)N4CC(O)C[C@H]4C(=O)O)ccc3C2=O)c(OC)c1OC` (some centres undefined) it is more than 30 µM; for `CNC(=O)c1ccc(NC(=O)C2CCN(c3ncnc4sc(C)c(C)c34)CC2)cc1` it is more than 30 µM.
The figure for `Cc1nc2ncnn2c(C)c1Cc1c(Cl)cccc1Cl` is more than 30 µM; for `CCCOc1ccccc1NC(=O)Nc1ccccc1Cl` it is more than 30 µM.
The figure for `O=C(O)COc1c(Cl)cc(/C=C2/NC(=O)NC2=O)cc1Br` is more than 30 µM.
For the compound `Nc1nonc1-n1nnc(C(=O)N/N=C/c2ccncc2)c1CSc1ccc(Cl)cc1`, the AC50 was more than 30 µM.
For the compound `O=C(c1ccccc1)c1cnc(Nc2ccccc2Cl)s1`, the AC50 was more than 30 µM.
Regarding `O=C(CSc1ccccn1)Nc1nc2ccc(Br)cc2s1`, the AC50 was more than 30 µM.
